14-3-3 Bad inh = inhibitors of 14-3-3 zeta/Bad binding, primary screen, biochemical, TR-FRET, bovine 14-3-3 zeta; TR-FRET 14-3-3zeta/Dy647-pBad peptide displacement, 1 h; 220,000 tested, 0.71% active; inhibition, % at 21.7 µM;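 active = inhibition above about 70%, limit read from the data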;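 note: 0% = full 14-3-3 plus peptide FRET controls and 100% = background without 14-3-3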
Mcl1-Bid inh = Mcl-1/Bid binding inhibitors, primary screen, biochemical, TR-FRET, 1536-well; TR-FRET Mcl-1/Bid-Dy647 peptide binding; inhibition, % at 21.7 µM; 220,000 tested, 0.97% active; Induced myeloid leukemia cell differentiation protein Mcl-1 (Homo sapiens), Q07820;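 active = compounds that cut the binding signal by more than half at the single screening dose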;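 note: His-tagged Mcl-1 with europium anti-His antibody binding Bid BH3 peptide; 0% = Mcl-1 plus peptide wells and 100% = peptide-only wells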
Mcl-1 Bim block = inhibitors of Bim peptide binding to Mcl-1, primary screen, biochemical, bead-based flow cytometry, multiplex. Induced myeloid leukemia cell differentiation protein Mcl-1 (Homo sapiens), Q07820. Bim peptide-Mcl-1 binding. inhibition, % at 10 µM. 190,000 tested, 0.1% active. AID 1009, 2008; in the data active = inhibition above about 40%;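 note: 0% = no compound tracer wells and 100% = peptide blocker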
NCF1 inh = p47phox/p22phox peptide binding inhibitors, primary screen, biochemical, uHTS, NADPH oxidase regulatory subunit; fluorescence polarization, 2 h; inhibition, % at 24.7 µM; 220,000 tested, 0.53% active;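 active = inhibition above about 30%, limit read from the data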;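 note: 0% = p47phox with labelled peptide and 100% = labelled peptide alone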
Target sequence (P14598 whole entry, looked up): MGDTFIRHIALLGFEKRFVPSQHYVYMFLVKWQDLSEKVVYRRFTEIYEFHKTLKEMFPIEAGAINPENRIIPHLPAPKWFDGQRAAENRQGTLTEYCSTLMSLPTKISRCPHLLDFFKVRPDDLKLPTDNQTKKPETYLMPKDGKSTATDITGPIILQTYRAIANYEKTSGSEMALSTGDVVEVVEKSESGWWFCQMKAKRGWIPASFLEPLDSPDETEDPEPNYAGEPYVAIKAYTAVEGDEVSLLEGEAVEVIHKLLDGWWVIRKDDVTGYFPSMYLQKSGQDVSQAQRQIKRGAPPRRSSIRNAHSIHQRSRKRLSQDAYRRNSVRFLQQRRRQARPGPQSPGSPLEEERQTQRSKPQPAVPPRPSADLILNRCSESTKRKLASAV
Mcl1-Noxa inh = Mcl-1/Noxa binding inhibitors, primary screen, biochemical, TR-FRET, 1536-well. AID 1022, 2008. inhibition, % at 21.7 µM. 220,000 tested, 1.5% active. Induced myeloid leukemia cell differentiation protein Mcl-1 (Homo sapiens), Q07820. TR-FRET Mcl-1/Noxa peptide binding, 2 h;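 active = compounds that cut the protein-peptide binding signal by more than 50% relative to plate controls in a single-dose test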;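 note: His-tagged Mcl-1 with rhodamine Noxa BH3 peptide and terbium anti-His antibody; 0% = Mcl-1 plus Noxa peptide wells and 100% = peptide-only wells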
An asterisk follows results filed as active; nt = not tested or not shown. The list is not random: actives were taken first. Their share in the collection is about 3.2%.

SMILES	14-3-3 Bad inh	Mcl1-Bid inh	Mcl-1 Bim block	NCF1 inh	Mcl1-Noxa inh
Cc1sc(NC(=O)c2ccccc2)c(C(=O)c2ccccc2)c1C	6	0	-8	-7	14
O=C(O)/C=C/C(=O)N1CCc2ccccc21	-7	-45	1	-6	1
Cc1c(Cl)cccc1NC(=S)NC1CCN(C(C)C)CC1	-16	-70	1	1	-6
CC(C)c1ccc(NC(=O)C(c2ccc3c(c2)OCO3)N2CCCCC2)cc1 (centres undefined)	-3	-3	0	-17	12
CC(C)Oc1ccc(C(=O)Nc2ccc(N(C)C)cc2)cc1	0	-32	3	-2	78*
CCOc1ccc(NC(c2ccccn2)c2oc(CO)cc(=O)c2O)cc1 (centres undefined)	-9	-73	-4	48*	63*
CCOc1cnn(Cc2ccccc2)c(=O)c1SCc1ccccc1	-15	-25	-3	-8	70*
COc1ccc2nc(NC3=NC(C(=O)Nc4ccc(C)cc4)CC(=O)N3)nc(C)c2c1 (centres undefined)	-3	17	3	8	13
COc1ccc(C(=O)N2CCCc3ccccc32)cc1	88*	-14	4	-11	0
N=c1c(C(=O)NCc2ccco2)cc2c(=O)n3ccccc3nc2n1CCc1ccccc1	-12	11	13	10	68*
c1ccc(CN2CCN(c3nc(NCc4ccco4)c4ccccc4n3)CC2)cc1	37	-32	0	7	6
O=C(/C=C\Nc1ccc(S(=O)(=O)Nc2ncccn2)cc1)c1cccc2ccccc12	-3	96*	nt	-11	-26
COc1ccc(OC)c(/C=C/C(=O)NCCc2nc3ccccc3[nH]2)c1	-1	-26	nt	1	13
CCCc1nc2oc3ccccc3c(=O)c2c(=O)n1-c1ccc(C)cc1	2	7	nt	-9	2
Cc1cc(C(=O)Nc2cccc(S(=O)(=O)N3CCCCC3)c2)c2ccccc2n1	0	-10	0	-12	65*
Cc1ncc(CO)c(/C=N/NC(=S)Nc2ccc(Cl)c(Cl)c2)c1O	-15	-61	-1	-58	71*
COC(=O)/C=C(\C)N=Nc1c(O)[nH]c2ccccc12	-1	34	nt	-27	52*
CCCC1=C(C(=O)OCC)C(c2ccc(O)cc2)n2ncnc2N1 (centres undefined)	-2	-46	0	-6	67*
C1=CC2c3ccccc3NC(c3ccncc3)C2C1 (centres undefined)	-17	-26	4	9	78*
COc1cccc(-n2nnc3c(=O)n(CC(=O)NC4CCCC4)cnc32)c1	-4	9	-3	-5	52*
Cc1ccc2nc3sc(C(=O)Nc4c(C)[nH]c(=O)[nH]c4=O)c(N)c3cc2c1	-6	-37	-1	-9	56*
CCN(CC)Cc1c(NC(=O)c2ccccc2)sc(C)c1C	-8	-29	0	-2	-21
CCOC(=O)c1ccc(NC(=O)CSCCC(=O)O)cc1	-2	0	68*	0	-8
[O-]c1c[n+](-c2ccc(-[n+]3cc([O-])on3)cc2)no1	-8	-30	3	0	57*
Oc1ccccc1Nc1nc(NCc2ccco2)c2ccccc2n1	-2	-47	nt	-7	60*
SMILES	14-3-3 Bad inh	Mcl1-Bid inh	Mcl-1 Bim block	NCF1 inh	Mcl1-Noxa inh
O=C1N=C(N2CCN(c3ccccc3)CC2)S/C1=C/c1cccs1	-7	-67	-4	-14	-2
COc1cc(-c2[nH]ncc2CN(C)Cc2nonc2C)cc(OC)c1OC	-16	-34	-1	4	-3
COc1ccccc1CNC(=O)c1cnccn1	-5	-53	2	-3	68*
COc1ccc(C)cc1S(=O)(=O)N(C)CC(=O)NCc1ccco1	-1	94*	1	-1	12
Cc1nc(NCc2ccc3c(c2)OCO3)c2nnn(Cc3ccccc3)c2n1	68	33	-3	7	-2
COc1ccc(/C=C(\CC(=O)O)c2nc3ccccc3s2)cc1O	-25	-3	0	-15	25
O=C(CC(=O)c1cc(Cl)ccc1O)c1ccccc1	-12	-30	0	-11	-11
Cc1cc(C)c2c(N)c(C(=O)c3ccc(Cl)cc3)sc2n1	15	18	0	9	12
O=C(CN1CCCCC1)Nc1ccc(F)c(Cl)c1	-17	-30	-2	-4	12
O=C1CN(C(=O)CNCc2ccccc2)c2ccccc2N1	35	69*	nt	-1	44
CCc1nnc(NC(=O)CCC(=O)N2CCCC2)s1	0	18	-2	90*	6
NC(=O)c1ccsc1NC(=O)c1ccc2c(c1)CCCC2	-2	0	-1	-20	10
COc1ccccc1NC(=O)OCC#CCOC(=O)Nc1ccccc1OC	4	-8	nt	5	-31
CCC(=O)OCCNc1cc(Sc2nc3ccccc3s2)c2nonc2c1[N+](=O)[O-]	-4	-100	2	-11	58*
O=C1NC(c2ccc(Br)cc2)=N/C1=C/c1ccco1	22	33	-4	16	26
CCOC(=O)C1C(C)=C(Nc2ccc(OC)cc2)C(=O)N1c1ccc(OC)cc1 (centres undefined)	-4	-28	0	0	-27
CCN(c1ccc(NC(=O)COC(=O)c2ccc(C)s2)cc1)C(C)C	2	-8	-1	-8	63*
O=C(NC1=NCCS1)c1cc(-c2cccs2)nc2ccccc12	-1	-93	nt	-32	8
CCOCC(=O)Nc1cc(Cl)ccc1C	2	-21	3	5	6
COc1cc(/C=C2\S/C(=N/S(=O)(=O)c3ccccc3)NC2=O)c([N+](=O)[O-])cc1OC	39	14	nt	-13	57*
C#CCOCCOCCOCCNc1nc(N2CCN(C(=O)Cn3cc(CCCN=C(N)N)nn3)CC2)nc(N2CCN(C(=O)[C@H]([C@@H](C)CC)n3cc(CCCN=C(N)N)nn3)CC2)n1	86*	45	-1	13	37
COc1ccc(-c2nnc(-c3cc4c(ccc5ccccc54)oc3=O)o2)cc1	72*	34	3	32*	64*
c1ccc2c(c1)oc1c(Nc3ccc4c(c3)OCO4)ncnc12	51	-8	0	-3	38
COc1cc(C(=O)NCC(=O)OCCN2C(=O)c3ccccc3C2=O)cc(OC)c1OC	-12	-52	0	-8	-3
c1ccc(CN(Cc2cccs2)C(c2cccs2)c2nnnn2C2CCCC2)cc1 (centres undefined)	87*	0	1	-5	3
COc1cc(OC)cc(C(C(=O)NC2CCCCC2)N(C(=O)c2ccno2)c2ccccc2)c1 (centres undefined)	-1	1	0	-8	2

Assay outcomes deposited in PubChem BioAssay by several laboratories.
